L major viab: Leishmania major promastigote growth inhibition. 200,000 compounds, 9% hits. inhibition, % at 10 µM. AID 1063. Leishmania major promastigotes, resazurin fluorescence viability; in the data active = inhibition above about 50%;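 note: promastigotes grown with compound for 44 hours at 28 °C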
Insulin prom inh: TRM-6 insulin promoter activity inhibition. TRM-6 cells (human fetal islet line), insulin promoter-eGFP reporter, imaging; reporter expression induced with tamoxifen. 130,000 compounds, 0.9% hits. AID 1273. inhibition, % at 2 µM;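 active = inhibition above the mean plus 3 SD, with well images judged a real hit on visual review, cut at about 60% in these data, passing the limit was not always enough; inconclusive = inhibition over the cutoff but images rejected on review; inactive = inhibition not above the cutoff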
Insulin prom up: MIN6 insulin promoter up-regulation; MIN6 insulin promoter-GFP reporter, high-content imaging; active compounds read high; z-score at 5 µM; 190,000 compounds, 0.3% hits;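 active = z-score above 3 at 5 µM with at least 500 cells counted in the well; inconclusive = wells under 500 cells, flagged as cytotoxic or low count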
HCT116 PTEN-null: growth suppressors of cells with PTEN tumor suppressor deletion; HCT116 PTEN-null viability, CellTiter-Glo, 60 h; active compounds read low; 140,000 compounds, 1.2% hits; viability, % at 10 µM;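 active = viability at or below a set limit, 4 SD under the median of all tested compounds, cut at about 3.7% in these data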;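 note: PTEN knockout HCT116 line with beta catenin targeted HCT116 as companion control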
Autophagy mod: autophagy modulation, high-content screen; MEF GFP-LC3 puncta imaging; test concentration mostly 10 µM; calls only at 10 µM (by protocol); 190,000 compounds, 0.98% hits; AID 463193;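 active = percentage of spot-positive cells more than 3 SD above its plate mean, without a fluorescence outlier flag or 80% toxicity; inconclusive = no clear call, values can overlap the other calls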;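 note: spot-positive cell cutoff set from DMSO-treated cells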
HCT116 bCat-KO: beta-catenin-lacking colon tumor cell growth suppression; AID 818; viability, % at 10 µM; HCT116 beta-catenin knockout viability, CellTiter-Glo, 60 h; active compounds read low; 140,000 compounds, 1.5% hits;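 active = viability at or under a set limit, the compound median less 4 SD, cut at about 6% in these data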;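 note: 0% = Hyamine 1622 control at 20 µM and 100% = untreated cell control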
* marks the source's active call; other numbers are inactive results; i = inactive; u = inconclusive; x = no result given; + = active, no number. Hits are enriched below; roughly 9.6% of the tested compounds scored in any of these assays.

SMILES | L major viab | Insulin prom inh | Insulin prom up | HCT116 PTEN-null | Autophagy mod | HCT116 bCat-KO
C/C(=N\N=C1\NC(=O)CC(C(=O)O)S1)c1ccc(F)cc1 (configuration not stated) | 52* | -15 | -0.42 | 99 | i | 96
COc1ccc(OCC(O)CN2CCN(Cc3ccc4c(c3)OCO4)CC2)cc1 (configuration not stated) | 99* | -4 | -0.32 | 89 | i | 89
COc1ccc(OC)c(NC(=O)CN(c2ccc(C(C)C)cc2)S(=O)(=O)c2c(C)noc2C)c1 | 52* | x | -0.57 | 48 | i | 40
Oc1cccc(/C=N/Nc2cc(N3CCOCC3)nc(N3CCOCC3)n2)c1 | 61* | 11 | 0.07 | 52 | i | 51
O=C(O)CCSCC(=O)Nc1c(C(=O)C2CC2)oc2ccccc12 | 4 | 12 | -0.4 | 86 | i | 91
COc1ccccc1C1C=C(c2ccccc2)Nc2nnnn21 (configuration not stated) | 23 | 63 | x | 86 | i | 91
CC(C)(C)C(=O)Nc1ccc(S(=O)(=O)c2ccc(NC(=O)C(C)(C)C)cc2)cc1 | -2 | 75* | 0.37 | 84 | i | 98
O=C(NC1CCS(=O)(=O)C1)C1CCCN(S(=O)(=O)c2ccc(Cl)cc2)C1 (configuration not stated) | -7 | x | 0.24 | 97 | i | 85
COc1ccc2c(c1OC)CCC2=O | -1 | 19 | 0.31 | 93 | i | 90
O=C(Nc1ccc(Cl)c(C(F)(F)F)c1)NC1CC2CCCC(C1)N2Cc1ccccc1 (configuration not stated) | 100* | -7 | -0.87 | x | i | x
Oc1ccc(-c2cn3c(n2)SCC3)cc1 | 0 | -13 | -0.03 | 107 | i | 109
Oc1c(C(Nc2nc3ccccc3s2)c2ccco2)ccc2cccnc12 (configuration not stated) | 100* | x | -3.9 | 15 | i | 13
CC(=O)N1CCN(C(=S)Nc2ccc(SC(F)F)cc2)CC1 | 0 | x | -0.8 | x | i | x
COc1ccccc1/C=C/CN1CCN(Cc2ccc(F)cc2)C(CCO)C1 (configuration not stated) | 83* | x | 0.09 | x | i | x
Cc1ccc(C(=O)OCC(=O)Nc2cc(S(=O)(=O)N3CCOCC3)ccc2C)cc1 | 0 | x | -0.68 | x | i | x
Cc1cc(=O)oc2cc(OCC(=O)OCC(=O)N(CCC#N)c3ccccc3)ccc12 | 3 | x | 0.66 | x | i | x
CCOC(=O)N1CCN(CCC(=O)c2ccc(Cl)cc2)CC1 | 94* | 50 | 0.46 | 76 | i | 88
CC(C)c1cc(NC(=O)c2ccccc2)cc(C(C)C)c1O | 5 | x | 1.8 | x | i | x
Cc1cc(C)n(-c2nc3c(c(=O)n(C)c(=O)n3C)n2CC(O)COc2ccccc2C)n1 (configuration not stated) | 0 | 77* | x | x | i | x
O=C(CSc1nc2sc3c(c2c(=O)n1-c1ccccc1)CCCC3)NCc1ccco1 | -2 | x | x | 62 | x | 62
O=C(CSc1nnc(SCc2cccc3ccccc23)s1)N=Nc1c(O)[nH]c2ccccc12 | -7 | x | -0.13 | 1.0* | i | 4.3*
COc1ccccc1NC(=O)COc1ccc(Br)cc1CNC1CCCC1 | 94* | x | -0.77 | x | i | x
Cc1ccc(-c2nn(-c3ccccc3)cc2C(N)=O)o1 | -4 | x | x | x | i | x
O=C(Nc1ccc(NC(=S)NC(=O)C(c2ccccc2)c2ccccc2)cc1)c1ccccc1 | 98* | 33 | x | x | i | x
c1ccc2c3c(c(CN4CCCCC4)cc2c1)COC3 | x | x | 0 | x | x | x
SMILES | L major viab | Insulin prom inh | Insulin prom up | HCT116 PTEN-null | Autophagy mod | HCT116 bCat-KO
Cc1ccc(NC(=O)c2ccc(NCC3CCCO3)c([N+](=O)[O-])c2)cc1Cl (configuration not stated) | -2 | 44 | x | 49 | i | 55
CN(C)CCCOC(=O)c1ccc(Cl)cc1Cl | 93* | -36 | 0.56 | 107 | i | 98
COc1cc(CNc2ccc(O)cc2)cc(Br)c1OCc1ccccc1F | 4 | x | 0.98 | 79 | i | 83
CCC1=Nc2cc(C(=O)NCc3ccco3)ccc2Sc2ccc(C)cc21 | 67* | -76 | -0.71 | 13 | i | 12
COc1ccc(C(=O)c2sc3nc(C)cc(-c4cccs4)c3c2N)cc1OC | 6 | -103 | 2.5 | 75 | + | 82
COc1ccc(NC(=O)CSc2nnc(Cc3cccs3)n2-c2ccc(C)cc2)cc1 | 98* | -6 | 0.14 | 86 | i | 84
O=C1C(Cl)=C(Nc2ccccc2)C(=O)c2ccccc21 | -5 | -386 | u | 1.0* | i | 1.1*
COc1ccc(C2CC(c3ccccc3)=NN2C(=O)COC(=O)C2(C)CC2(Cl)Cl)cc1 (configuration not stated) | 60* | -29 | -1.1 | x | i | x
CCSCc1nc2ccccn2c1Br | 6 | 76* | -0.84 | x | i | x
CCCCNc1nc2ccccc2n1CC(=O)N1CCc2ccccc2C1 | 70* | -55 | 0.01 | 61 | i | 73
O=C(c1ccco1)N1CCN(CC2CC3C=CC2C3)CC1 (configuration not stated) | 93* | -24 | 0.58 | 109 | i | 107
CC1CC(C)CN(CCOc2ccc(Cl)cc2Cl)C1 (configuration not stated) | 97* | -58 | -0.12 | 70 | i | 63
COc1ccccc1NC(=O)c1nn(-c2ccc(Cl)cc2)ccc1=O | -7 | 43 | 0.31 | 85 | i | 84
Cc1ccc(OCC(O)Cn2c(=N)n(Cc3ccccc3)c3ccccc32)cc1 (configuration not stated) | 100* | -80 | x | 1.6* | i | 1.4*
CC(C(=O)N1CCN(Cc2ccc3c(c2)OCO3)CC1)c1ccc([N+](=O)[O-])cc1 (configuration not stated) | 80* | x | 0.32 | x | i | x
CCn1cc(C(=O)NCCCN2CC(C)CC(C)C2)c(=O)c2cc(S(=O)(=O)N(C)C)ccc21 (configuration not stated) | -5 | x | 0.19 | 90 | i | 75
COc1ccc(OC)c(N)c1 | 5 | -18 | 0.42 | 94 | i | 89
O=C(CN(c1ccc(F)cc1)S(=O)(=O)c1ccc2c(c1)OCCO2)Nc1ccccc1 | 80* | 42 | x | 73 | i | 65
CCCCCC(=O)Nc1cccc(C2=NOC3(C2)C[C@H](C(N)=O)N(C(=O)[C@H]2CCC(=O)N2)C3)c1 (some centres not stated) | x | x | -0.11 | x | x | x
CC(C(=O)Nc1ccc([N+](=O)[O-])cc1)N1CCN(C/C=C/c2ccccc2)CC1 (configuration not stated) | 82* | -91 | -0.47 | 49 | i | 47
Clc1ccc(Cc2ccc(SCc3ccccc3)nn2)c(Cl)c1 | 1 | 3 | 0.98 | 81 | i | 84
Cc1ccsc1/C=N/Nc1nc2ccccc2[nH]1 | 50 | 19 | -0.53 | 73 | i | 86
S=C(NCCN1CCOCC1)Nc1ccc(Cl)c(Cl)c1 | 55* | -65 | -0.18 | x | i | x
Cn1c(=O)c2c(nc(NCCOc3ccc(C(C)(C)C)cc3)n2C)n(C)c1=O | -5 | 6 | -1.1 | 67 | i | 62

Compound activity from PubChem.
